# This is a sample that favours compounds with a hit; in the whole collection about 6.6% have one here.
# Bead autofluor: compound fluorescence in toxin protease inhibitor counterscreen | compound autofluorescence counterscreen, microsphere flow cytometry; stronger effect = higher value | fluorescence intensity (test concentration not listed) | hit rate 3.1% among 360,000 | AID 624483; in the data active = fluorescence intensity above about 16000; inconclusive = no clear call, values can overlap the other calls
# Anthrax LF inh2: anthrax lethal factor protease inhibition; P15917; multiplex microsphere protease cleavage assay, LF; inhibition, % at 10 µM; hit rate 0.12% among 360,000; also: plate controls were buffer without enzyme for full effect and enzyme alone for no effect
# Target sequence (P15917 whole entry, looked up): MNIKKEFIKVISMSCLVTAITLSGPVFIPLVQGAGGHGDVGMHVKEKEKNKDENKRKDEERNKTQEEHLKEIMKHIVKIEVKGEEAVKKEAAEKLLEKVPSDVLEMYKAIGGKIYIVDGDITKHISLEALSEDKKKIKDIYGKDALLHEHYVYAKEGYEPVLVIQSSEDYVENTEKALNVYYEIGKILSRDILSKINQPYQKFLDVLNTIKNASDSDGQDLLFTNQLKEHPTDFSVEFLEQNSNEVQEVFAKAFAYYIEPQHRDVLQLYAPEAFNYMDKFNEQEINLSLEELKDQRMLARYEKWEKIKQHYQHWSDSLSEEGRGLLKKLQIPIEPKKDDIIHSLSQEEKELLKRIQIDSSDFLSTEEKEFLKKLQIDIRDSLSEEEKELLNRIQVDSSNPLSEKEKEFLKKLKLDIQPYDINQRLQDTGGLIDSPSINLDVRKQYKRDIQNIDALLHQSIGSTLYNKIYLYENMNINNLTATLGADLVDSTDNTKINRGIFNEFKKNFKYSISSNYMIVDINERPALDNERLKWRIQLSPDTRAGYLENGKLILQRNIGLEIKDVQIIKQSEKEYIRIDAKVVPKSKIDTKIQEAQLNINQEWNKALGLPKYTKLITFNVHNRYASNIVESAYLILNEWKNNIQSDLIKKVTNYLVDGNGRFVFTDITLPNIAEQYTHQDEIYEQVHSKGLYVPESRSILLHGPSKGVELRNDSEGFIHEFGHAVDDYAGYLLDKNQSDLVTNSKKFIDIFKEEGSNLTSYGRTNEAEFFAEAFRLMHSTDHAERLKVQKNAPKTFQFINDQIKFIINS
# Mtb FBA inh: Mtb fructose-bisphosphate aldolase inhibition. P9WQA3. purified M. tuberculosis FBA, fluorescence read-out. inhibition, % at 1 µM. hit rate 2.3% among 360,000; in the data active = inhibition above about 27%;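 also: 0% = vehicle and 100% = reference inhibitor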
# GDH-TPI inh: inhibits GDH-TPI coupling enzymes, artifact for Mtb FBA screen; GDH-TPI coupled enzyme counterscreen, NADH absorbance; inhibition, % at 4.8 µM; hit rate 1.2% among 360,000; AID 588335; in the data active = inhibition above about 30%;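 also: 0% = DMSO wells and 100% = wells lacking the enzyme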
# BoNT A protease: blocks Botulinum neurotoxin A light chain protease; multiplex microsphere protease substrate cleavage, flow cytometry; inhibition, % at 10 µM; hit rate 0.17% among 360,000; also: plate controls were buffer without enzyme for full effect and enzyme alone for no effect
# BoNT-F LC inh: blocks Botulinum neurotoxin F light chain protease; Multiplex microsphere protease cleavage assay, flow cytometry; inhibition, % at 10 µM; hit rate 0.22% among 360,000; AID 588497; in the data active = inhibition above about 35%, passing the limit was not always enough; inconclusive = no clear call, values can overlap the other calls; also: plate controls were buffer without enzyme for full effect and enzyme alone for no effect
# Active calls of the source: *; ? = inconclusive; + = active, no number. Rule as the data show it, unless noted: active = inhibition above about 30%; inconclusive = no clear call, values can overlap the other calls; inactive = below that.
SMILES,Bead autofluor,Anthrax LF inh2,Mtb FBA inh,GDH-TPI inh,BoNT A protease,BoNT-F LC inh
COc1cccc(OCc2nnc(SCC(=O)NCc3ccco3)n2C)c1,4250,3.2,0.6,-1.9,0.9,12.5
Cc1cc(=O)[nH]c(SCc2ccc(Cl)cc2Cl)n1,3621,2.0,1.1,-5.7,-0.4,-1.7
O=C(N[C@@H](c1ccccc1)[C@H](O)c1ccccc1)[C@@H]1CCCN1C(=O)OCc1ccccc1,3051,-5.6,0.3,1.2,-0.4,-4.9
Cc1ccccc1CSCCNC(=O)CSCc1ccc([N+](=O)[O-])cc1,21363*,-2.9,-3.4,11.2,?,0.4
Cc1c(NC(=O)c2cnc(Cl)c(Cl)c2)c(=O)n(-c2ccccc2)n1C,3785,-3.6,1.1,3.0,-6.5,-15.1
c1ccc(N/N=C2\CCCc3ccccc32)nc1,3650,-2.2,-3.9,31.7*,-0.7,-2.8
CCN(CCn1cccn1)C(=O)CCc1nnc(C2(c3ccc(Cl)cc3)CCC2)o1,2561,0.3,-1.3,7.7,0.5,-5.4
COc1ccc(-c2cc(-c3ccccc3)nc3ncnn23)cc1,5529,-7.0,+,25.4,-0.1,-9.2
O=C(c1ccc(N2CCN(C3CC(=O)N(Cc4cccs4)C3=O)CC2)cc1)c1cccnc1 (stereo unspecified),4649,5.2,-5.2,33.3*,0.8,5.9
CCC(C)(C(=O)NC1CCCCC1)N(Cc1ccco1)C(=O)c1cnccn1 (stereo unspecified),16804*,-5.0,0.4,10.2,-0.3,-2.3
Nc1nc(C2C(=O)CCCC2=O)cs1,24150*,-2.1,-1.5,-1.2,-2.9,-5.5
COc1ccc(C(=O)CN2CCN(S(=O)(=O)c3cccc([N+](=O)[O-])c3)CC2)cc1,2191,-0.9,1.0,4.2,0.6,3.9
COc1ccc(NS(=O)(=O)c2cc(NC(=O)/C=C/c3ccccc3OC)ccc2N2CCCCC2)cc1,2068,-2.5,2.5,8.1,-0.2,-6.9
C[C@H](NC(=O)c1ccco1)C(=O)Nc1ccc(C#N)cc1,6088,-2.4,0.6,-2.3,-1.1,4.7
CCN(CC)S(=O)(=O)c1ccc(N2CCOCC2)c(NC(=O)c2sccc2C)c1,3849,-0.3,-3.3,3.4,-0.2,-5.0
CCN(CC)S(=O)(=O)c1ccc(C(=O)Nc2c3c(nn2C(C)(C)C)CS(=O)(=O)C3)cc1,23143*,-0.8,3.1,6.8,-0.5,-0.2
O=C(Cn1cc(SCc2cccc(Cl)c2)c2ccccc21)N1CCOCC1,9094,-1.7,-2.0,-7.4,-0.2,1.0
Cc1nnc(NC(=O)C2CCN(c3nnnn3-c3ccccc3)CC2)s1,21118*,-4.4,-0.4,12.6,?,2.8
O=C1c2ccccc2-c2nc3ccccc3n21,4331,3.4,4.1,-3.4,?,?
O=C1CCC2(CCCC2)c2ccccc21,2898,-9.4,-1.7,7.6,-0.2,1.5
Cc1n[nH]c(=O)nc1N/N=C/c1ccc(O)c([N+](=O)[O-])c1,1944,1.1,0.2,42.8*,0.2,4.5
O=C(NCCc1ccccc1)C(=O)NCC1OCCCN1S(=O)(=O)c1cccs1 (stereo unspecified),6676,2.8,-1.0,3.0,0.3,1.0
O=S(Cc1ccc(Br)cc1)Cc1nnc(SCc2c(Cl)cccc2Cl)n1-c1ccccc1 (stereo unspecified),11794,-2.5,-3.0,2.6,-0.2,-0.6
CCn1c(SCc2cc(=O)[nH]c3ccccc23)nc2c1c(=O)n(C)c(=O)n2C,24332*,-2.1,2.8,0.4,-4.2,-8.7
C=CCNC(=O)c1c(N)n(-c2cccc(S(N)(=O)=O)c2)c2nc3ccccc3nc12,2222,1.2,115.9*,16.9,6.2,-8.0
SMILES,Bead autofluor,Anthrax LF inh2,Mtb FBA inh,GDH-TPI inh,BoNT A protease,BoNT-F LC inh
Cc1ccc(Cl)cc1N1CCN(C(=O)c2noc(C(C)C)c2[N+](=O)[O-])CC1,5942,-3.1,5.4,11.6,-2.4,-0.8
O=C(N/N=C/c1c(Cl)cccc1Cl)c1cccc(F)c1,10858,0.1,-1.2,0.9,0.2,-7.0
Cc1ccc(C)n1-c1ccc(-c2ccnc(N)n2)cc1,5641,-3.2,6.1,-1.3,0.2,-4.8
Cc1ccc(-n2ncc(C(=O)N3CCc4ccccc4C3)c2NC(=O)c2ccco2)cc1C,23443*,-2.3,1.2,4.9,0.8,0.8
CN(C(=O)c1ccc(Cl)c([N+](=O)[O-])c1)C1(C)CCS(=O)(=O)C1 (stereo unspecified),5424,-1.9,-0.7,7.9,2.5,6.6
O=C(COC(=O)C1CCN(S(=O)(=O)c2cccs2)CC1)NCc1ccc(F)cc1,2344,-0.9,-1.8,10.1,1.4,25.5
CC(=O)c1ccc(N2C(=O)[C@@H]3C(CCC(N)=O)NC4(C(=O)Nc5c4ccc(Cl)c5C)[C@@H]3C2=O)cc1 (stereo partly specified),4516,-0.1,-11.2,5.0,0.1,-6.7
C=CCc1cccc(CNc2cnc3ccccc3c2)c1O,4430,-1.5,26.0,0.7,-2.9,?
N#Cc1cc2cc3c(cc2nc1Cl)OCCO3,3505,-7.2,1.1,-9.0,0.3,2.5
COc1cc(S(=O)(=O)N2CCOCC2)ccc1NC(=O)COC(=O)CC12CC3CC(CC(C3)C1)C2,24036*,-2.9,-0.4,-10.2,-1.8,-6.0
Cc1[nH]c2ccccc2c1/C=N/NC(=S)NC(C)C,7206,12.8,-4.2,37.6*,59.2*,-51.4
Cn1c(-c2ccsc2)c(-c2cccs2)c2cc(-c3ccc4cc[nH]c4c3)ccc21,3754,-1.5,5.5,35.2*,-0.1,-2.1
N#CC(c1cccc(Cl)c1)c1ncc(C(F)(F)F)cc1Cl (stereo unspecified),?,-19.9,-2.5,10.1,?,-24.1
CCOc1cc(S(=O)(=O)n2cc(-c3ccc(F)cc3)c(N)n2)cc(OCC)c1OCC,2809,-2.1,-1.5,-7.8,0.7,-8.8
O=C(NCc1ccccc1)c1cc(-c2cccs2)on1,18644*,-8.8,1.6,-3.7,5.1,6.9
O=C(CNC(=O)c1ccccc1F)OCCCOC(=O)CNC(=O)c1ccccc1F,30957*,-23.1,3.5,-3.1,-107.8,-164.0
CCCC(=O)Nc1nnc(Cc2ccccc2)s1,24700*,-2.6,0.6,2.5,-1.6,-0.9
CCOC(=O)c1ccc(-c2ccc3ncnc(NCc4csc(C)n4)c3c2)o1,2949,5.0,+,37.1*,1.7,-0.2
COc1ccc2nc(C)cc(SCC(=O)N/N=C/c3cccc4ccccc34)c2c1,19063*,-1.3,1.9,5.6,1.4,-2.1
CC1CN(S(=O)(=O)N(C)C)CCN1S(=O)(=O)N(C)C (stereo unspecified),19855*,0.1,-1.6,0.6,1.0,0.8
Cc1ccc(S(=O)(=O)NC(CC(=O)O)c2ccco2)cc1 (stereo unspecified),16531*,-4.6,1.5,7.4,?,-2.5
CN1CCc2c(sc3c2C(=O)NC(c2cn(Cc4ccccc4)c4ccccc24)N3)C1 (stereo unspecified),20205*,16.4,10.4,24.8,10.6,-10.9
O=C(c1cnn2c(C(F)(F)F)cc(-c3ccccc3)nc12)N1CCOCC1,7783,2.4,0.9,3.2,1.0,5.2
CCc1cc(=O)oc2cc(OCC(=O)N3C[C@H]4C[C@@H](C3)c3cccc(=O)n3C4)c(Cl)cc12,5224,-2.8,7.0,6.9,0.1,-14.1

# Screening results (PubChem)
